Key:
[1] = molecular target: Mitogen-activated protein kinase 3 (Homo sapiens) (UniProt P27361); conditions: at 1 µM;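 also: values are mean percent inhibition of MAPK3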
[2] = molecular target: SRSF protein kinase 3 (Homo sapiens) (UniProt Q9UPE1); conditions: at 0.1 µM
[3] = molecular target: SRSF protein kinase 3 (Homo sapiens) (UniProt Q9UPE1); conditions: at 1 µM
[4] = molecular target: Mitogen-activated protein kinase 14 (Homo sapiens) (UniProt Q16539); conditions: at 0.1 µM
[5] = molecular target: Mitogen-activated protein kinase 14 (Homo sapiens) (UniProt Q16539); conditions: at 1 µM
[6] = molecular target: Mitogen-activated protein kinase 11 (Homo sapiens) (UniProt Q15759); conditions: at 0.1 µM
[7] = molecular target: Mitogen-activated protein kinase 11 (Homo sapiens) (UniProt Q15759); conditions: at 1 µM
[8] = molecular target: T1, Mitogen-activated protein kinase 13 (Homo sapiens) (UniProt O15264); conditions: at 0.1 µM
T1 sequence (whole entry): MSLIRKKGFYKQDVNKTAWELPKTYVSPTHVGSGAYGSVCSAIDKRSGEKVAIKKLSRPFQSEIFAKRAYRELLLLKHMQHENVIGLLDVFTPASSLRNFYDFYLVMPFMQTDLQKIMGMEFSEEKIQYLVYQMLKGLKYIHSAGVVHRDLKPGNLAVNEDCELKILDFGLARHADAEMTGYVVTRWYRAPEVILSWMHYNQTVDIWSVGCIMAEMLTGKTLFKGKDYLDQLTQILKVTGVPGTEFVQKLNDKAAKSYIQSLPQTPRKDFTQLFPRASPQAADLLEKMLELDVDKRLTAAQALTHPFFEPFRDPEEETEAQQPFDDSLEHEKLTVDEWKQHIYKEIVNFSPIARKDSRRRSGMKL

[9] = molecular target: T1, Mitogen-activated protein kinase 13 (Homo sapiens); conditions: at 1 µM
[10] = molecular target: T2, Mitogen-activated protein kinase 12 (Homo sapiens) (UniProt P53778); conditions: at 0.1 µM
T2 sequence (whole entry): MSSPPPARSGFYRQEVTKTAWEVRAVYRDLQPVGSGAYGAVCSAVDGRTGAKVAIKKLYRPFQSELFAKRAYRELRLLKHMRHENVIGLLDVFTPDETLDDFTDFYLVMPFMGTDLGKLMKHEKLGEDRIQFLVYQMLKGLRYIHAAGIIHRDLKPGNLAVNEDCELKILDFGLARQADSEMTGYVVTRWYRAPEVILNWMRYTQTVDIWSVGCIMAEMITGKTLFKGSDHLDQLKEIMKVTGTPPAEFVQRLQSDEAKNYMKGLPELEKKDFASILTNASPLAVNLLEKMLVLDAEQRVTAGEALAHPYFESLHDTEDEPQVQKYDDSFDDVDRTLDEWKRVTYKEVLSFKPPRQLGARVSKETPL

Chain of Mitogen-activated protein kinase 11 (Homo sapiens) (Q15759 whole entry): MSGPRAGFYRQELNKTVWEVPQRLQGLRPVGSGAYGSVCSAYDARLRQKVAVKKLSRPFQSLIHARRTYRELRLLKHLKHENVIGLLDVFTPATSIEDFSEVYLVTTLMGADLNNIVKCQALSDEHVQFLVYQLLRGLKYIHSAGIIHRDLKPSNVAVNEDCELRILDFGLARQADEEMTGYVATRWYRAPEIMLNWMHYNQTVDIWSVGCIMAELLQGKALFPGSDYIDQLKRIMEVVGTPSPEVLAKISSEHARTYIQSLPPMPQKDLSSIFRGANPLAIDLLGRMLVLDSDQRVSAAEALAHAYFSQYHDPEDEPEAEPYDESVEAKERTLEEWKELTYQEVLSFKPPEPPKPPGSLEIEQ
Chain of Mitogen-activated protein kinase 14 (Homo sapiens) (Q16539 whole entry): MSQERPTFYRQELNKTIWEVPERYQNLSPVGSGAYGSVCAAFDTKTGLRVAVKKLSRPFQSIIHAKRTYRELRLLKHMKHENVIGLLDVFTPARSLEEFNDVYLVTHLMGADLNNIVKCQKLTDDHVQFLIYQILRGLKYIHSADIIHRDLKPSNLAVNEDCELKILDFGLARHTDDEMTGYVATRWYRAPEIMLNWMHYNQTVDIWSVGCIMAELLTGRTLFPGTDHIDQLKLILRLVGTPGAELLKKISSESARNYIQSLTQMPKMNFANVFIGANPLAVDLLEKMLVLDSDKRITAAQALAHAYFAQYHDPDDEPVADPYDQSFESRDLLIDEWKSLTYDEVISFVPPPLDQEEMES
Chain of SRSF protein kinase 3 (Homo sapiens) (Q9UPE1 whole entry): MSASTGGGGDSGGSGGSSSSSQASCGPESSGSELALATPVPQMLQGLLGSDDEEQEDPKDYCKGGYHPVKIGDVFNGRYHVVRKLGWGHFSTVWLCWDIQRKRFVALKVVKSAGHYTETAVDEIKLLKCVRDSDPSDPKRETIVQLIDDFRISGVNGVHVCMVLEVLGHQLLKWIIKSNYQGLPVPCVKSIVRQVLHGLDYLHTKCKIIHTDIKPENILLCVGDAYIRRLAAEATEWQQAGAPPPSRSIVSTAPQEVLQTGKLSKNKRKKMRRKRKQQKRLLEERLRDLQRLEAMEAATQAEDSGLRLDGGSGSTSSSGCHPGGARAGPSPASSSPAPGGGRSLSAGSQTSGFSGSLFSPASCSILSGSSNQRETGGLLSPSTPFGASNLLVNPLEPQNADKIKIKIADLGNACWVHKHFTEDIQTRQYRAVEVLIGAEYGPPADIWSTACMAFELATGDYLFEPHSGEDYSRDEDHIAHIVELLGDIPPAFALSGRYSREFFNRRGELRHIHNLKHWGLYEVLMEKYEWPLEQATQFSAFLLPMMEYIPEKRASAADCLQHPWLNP
Chain of Mitogen-activated protein kinase 3 (Homo sapiens) (P27361 whole entry): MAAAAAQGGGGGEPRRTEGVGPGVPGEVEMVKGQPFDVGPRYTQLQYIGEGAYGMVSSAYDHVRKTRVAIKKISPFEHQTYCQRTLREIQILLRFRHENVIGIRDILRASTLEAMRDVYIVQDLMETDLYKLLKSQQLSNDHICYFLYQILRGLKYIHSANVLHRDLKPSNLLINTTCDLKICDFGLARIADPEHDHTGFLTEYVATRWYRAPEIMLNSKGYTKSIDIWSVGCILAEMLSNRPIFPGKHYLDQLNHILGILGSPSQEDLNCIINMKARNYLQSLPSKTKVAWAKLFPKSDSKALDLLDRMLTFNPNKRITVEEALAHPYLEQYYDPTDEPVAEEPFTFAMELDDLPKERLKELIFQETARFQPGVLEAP

Row | SMILES | inhibition [1] [%] | inhibition [2] [%] | inhibition [3] [%] | inhibition [4] [%] | inhibition [5] [%] | inhibition [6] [%] | inhibition [7] [%] | inhibition [8] [%] | inhibition [9] [%] | inhibition [10] [%]
1 | O=C1Nc2ccc(C(=O)c3ccco3)cc2C1=Cc1cc(Cl)c(O)c(Cl)c1 | 3.14 | -3.06 | 0.75 | 2.28 | 6.71 | 1.71 | 3.75 | 0.88 | 2.9 | 0.31
2 | Cc1ccc(NC(=O)c2ccnc(N3CCCC3)c2)cc1-c1ccc(C(=O)NCC2CC2)cc1 | 3.65 | -0.5 | -0.3 | 38.3 | 79.6 | 40.9 | 78.9 | 3.45 | 5.79 | 4.49
3 | CC(C)=Cc1cccc2c1/C(=N/Nc1ccc(S(N)(=O)=O)cc1)C(=O)N2 | 2.62 | -0.98 | 3.29 | 0.04 | 1.72 | 0.78 | 5.29 | 0.28 | 1.32 | -0.48
4 | CCc1cccc(NC(=O)Nc2ccc(Oc3ccc4nc(NC(=O)OC)[nH]c4c3)cc2)c1 | 2.79 | 1.41 | 2.28 | 2.41 | 3.05 | 1.54 | 6.14 | 0.54 | 0.33 | -0.64
5 | Nc1ncnc2occ(-c3ccc(NC(=O)Nc4cc(C(F)(F)F)cc(C(F)(F)F)c4)cc3)c12 | 2.23 | 1.52 | -0.42 | 2.48 | 11 | 0.21 | 8.68 | -0.42 | 14.5 | -0.95
6 | CC1=C(C(=O)Nc2ccc3[nH]ncc3c2)C(c2ccc3ccccc3c2)CC(=O)N1 (stereo not given) | 22.4 | 0.02 | -0.13 | 3.64 | 5.06 | -1.05 | 2.44 | 3.08 | 2.24 | -0.44
7 | COc1cc2ncn(-c3cc(OCc4ccccc4C(F)(F)F)c(C(N)=O)s3)c2cc1OC | 3.77 | -2.16 | 5.51 | 9.41 | 9.56 | 3.98 | 7.82 | 5.41 | 5.14 | 4.2
8 | O=C1NC(=O)C(c2ccccc2Cl)=C1Nc1cccc(O)c1 | 1.29 | 1.93 | 4.52 | 2.48 | 4.36 | 2.37 | 0.91 | 1.98 | 4.14 | 5.33
9 | CC(=O)Nc1cccc(C#Cc2cncnc2Nc2ccc(OCc3cccc(F)c3)c(Cl)c2)n1 | 1.62 | -0.01 | 3.44 | -0.35 | -1.8 | 0.21 | 3.12 | -1.33 | -1.57 | -2.16
10 | COc1cc2ncn(-c3cc(O[C@H](C)c4ccccc4Cl)c(C(N)=O)s3)c2cc1OC | 4.54 | -0.2 | 8.42 | 5.73 | 6.35 | 3.71 | 4.9 | 2.38 | 3.77 | 2.99
11 | Cc1nn(C)c2cc(N(C)c3ccnc(Nc4cccc(S(N)(=O)=O)c4)n3)ccc12 | 0.11 | -3.4 | -1.66 | 4.32 | 19.7 | 3.77 | 25.1 | 1.54 | 4.16 | -0.41
12 | NCc1ccc(-c2nc(-c3ccc(Cl)c(O)c3)c(-c3ccncc3)[nH]2)cc1 | 0.95 | -2.12 | -2.01 | 41 | 77.1 | 13.6 | 54 | -0.52 | 1.79 | -0.97
13 | Nc1nc(-c2ccc3c(c2)C(=Cc2cc(Br)c(O)c(Br)c2)C(=O)N3)cs1 | 1.82 | -2.97 | -1.79 | 1.75 | -0.33 | -2.08 | 2.83 | -2.1 | -1.28 | -1.72
14 | CCCN1CCC=C(c2ccc(Nc3nc(Nc4ccccc4C(N)=O)c4cc[nH]c4n3)c(C)c2)C1 | 11.3 | 4.11 | 12.7 | 4.64 | 7.87 | 2.75 | 7.8 | 4.35 | 8.15 | 3.52
15 | COc1cccc(-n2ncc3c(N/N=C/c4cccc(F)c4)ncnc32)c1 | 0.85 | -2.57 | -3.83 | -0.34 | 5.39 | 3.19 | 0 | 2.14 | 6.21 | 4.04
16 | CCn1c(-c2nonc2N)nc2cnc(Oc3cccc(NC(=O)c4ccc(OCCN5CCOCC5)cc4)c3)cc21 | -0.18 | -2.67 | -1.29 | 2.01 | 5.87 | 0.84 | 1.06 | -1.34 | 4.61 | 8.56
17 | CCn1c(-c2nonc2N)nc2c(C#CC(C)(C)O)nc(CN3CCCC3)cc21 | 0.84 | -1.03 | -0.96 | 0.68 | -0.47 | -2.47 | 0.28 | 0.31 | -1.59 | 1.31

Row | SMILES | inhibition [1] [%] | inhibition [2] [%] | inhibition [3] [%] | inhibition [4] [%] | inhibition [5] [%] | inhibition [6] [%] | inhibition [7] [%] | inhibition [8] [%] | inhibition [9] [%] | inhibition [10] [%]
18 | O=C1NC(=O)C(c2cccc(Cl)c2)=C1Nc1ccc(O)c(Cl)c1 | 2.28 | -0.01 | 2.47 | 1.38 | 8.66 | 1.96 | 4.99 | 0.26 | 0.3 | -0.58
19 | COc1cc2ncn(-c3cc(OCc4ccccc4Cl)c(C(N)=O)s3)c2cc1OC | 1.75 | -0.61 | -1.33 | 2.7 | 18.4 | 1.39 | 4.07 | 0.95 | 0.78 | 1.88
20 | CN1CCC(C(=O)Nc2n[nH]c3nnc(-c4ccccc4)cc23)CC1 | 7.39 | -1.72 | -1.01 | 2.08 | 5.41 | 5.95 | 5.33 | 1.73 | 5.59 | 3.05
21 | CC1=C(C(=O)Nc2ccc3[nH]ncc3c2)C(c2ccc(F)cc2)NC(=O)N1 (stereo not given) | 3.56 | -2.61 | -0.84 | 2.74 | 6.99 | 2.94 | 3.88 | 0.78 | 2.31 | 0.89
22 | O=C1NC(=O)C(N2CCc3ccccc32)=C1c1ccc(Cl)cc1 | 2.62 | 1.04 | -0.52 | 3.97 | 8.43 | 5.07 | 4.84 | 1.06 | 5.95 | 3.98
23 | Cc1cc(O)cc(C)c1/C=C/c1cncc(-c2nn[nH]n2)c1 | 5.1 | 0.25 | -0.18 | 8.41 | 12.6 | 3.52 | 3.01 | 3.42 | 5.1 | 1.46
24 | [O-][S+]1CCN(Cc2ccc(-c3ccc4ncnc(Nc5ccc(OCc6ccccc6)c(F)c5)c4c3)o2)CC1 | -0.07 | -1.09 | -1.23 | 1.59 | 8.77 | 3.66 | 6.24 | -1.08 | 3.34 | 0.27
25 | Cn1cc(C=C2C(=O)Nc3cccnc32)c2ccccc21 | 2.73 | -0.25 | -0.47 | 3.62 | 7.85 | 3.65 | 5.58 | -0.63 | 2.23 | 2.25
26 | COc1ccc(-c2ccncc2)cc1C(N)=O | 5.57 | 0.64 | -1.37 | 7.77 | 9.51 | -0.28 | 5.04 | 5.1 | 6.16 | 4.29
27 | COC(=O)Nc1nc2cc(Oc3cccc(NC(=O)Nc4cc(C(F)(F)F)ccc4F)c3)ccc2[nH]1 | 0.49 | -1.97 | -3.98 | 2.37 | 5.26 | 1.03 | 1.94 | -4.01 | -0.11 | 0.33
28 | CS(=O)(=O)Nc1ccc(N/C=C2\C(=O)Nc3ccccc32)cc1 | -3.47 | 1.49 | 0.17 | -4.68 | -2.23 | -0.39 | 3.42 | -3.94 | -3.87 | -2.29
29 | NS(=O)(=O)c1ccc(N/N=C2\C(=O)Nc3ccc(C(=O)NCCc4c[nH]cn4)cc32)cc1 | 7.89 | 1.31 | -0.05 | 5.71 | 8.13 | 3.37 | 6.34 | -1.15 | 4.35 | 4.17
30 | NS(=O)(=O)c1cccc(-c2ccc3c(NC(=O)C4CC4)n[nH]c3c2)c1 | -0.05 | -0.57 | -6.73 | 6.37 | 9.34 | 1.5 | 5.3 | -0.02 | -0.14 | -0.74
31 | COC(=O)Nc1nc2cc(Oc3ccc(NC(=O)Nc4cccc(C(=O)O)c4)cc3)ccc2[nH]1 | 2.25 | 1.98 | 3.99 | -1.1 | 1.12 | 0.94 | -1.18 | -0.17 | -0.69 | 0.51
32 | c1cnn2ncc(-c3ccnc(Nc4ccc5c(c4)OCCO5)n3)c2c1 | 12 | -0.61 | 1.61 | 7.07 | 13.3 | 3.66 | 9.95 | 4.89 | 16.3 | 0.48
33 | COc1ccccc1Nc1ncc(-c2ccccc2)o1 | 5.55 | -1.49 | 1.35 | 10.4 | 11 | 4.31 | 7.08 | 5.83 | 4.74 | 4.14

— ChEMBL document CHEMBL1961873, “Compounds: GSK PKIS; Assays: Nanosyn kinase panel” (2012)
